About 83,000 compounds went through this panel and 20% of them were active in at least one assay; those are over-represented in the sample as a whole.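 Results are percent growth after 48 hours of single-concentration exposure. 100 means growth as in untreated cells, lower positive values show inhibition; negative values down to -100 show cell death.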 A number with no mark means an inactive call. The source made the active and inactive calls. How the source made its calls: active means growth percent below 10; inactive means the rest.

Some test systems named below: T-47D breast; BT-549 breast; MDA-MB-435 melanoma; SW-620 colon; MCF7 breast; HCT-116 colon; HCC-2998 colon; KM12 colon.
Holding throughout (experiment): NCI-60 one-dose screen, 48 h (100 = growth as untreated, 0 = no growth, -100 = all killed)
Holding throughout (details): 10 µM unless noted

`CCCCCCCCCCCCCCCCCC1=NCCN1CCNC(C)=O`: the growth in the assay with T-47D breast was 85.8%; with BT-549 breast it was 99.1%; with MDA-MB-435 melanoma it was 103%; with SW-620 colon it was 107%; with MCF7 breast, 79.2%; in the assay on HCT-116 colon, 69.1%. Besides, the values for the growth in the assay on HCC-2998 colon and in the assay on KM12 colon were 92.3% and 73.4%, respectively.

For `CCCCCCN(CCCCCC)CCC(=O)Nc1ccc(S(=O)(=O)c2ccc(NC(=O)CCN(CCCCCC)CCCCCC)cc2)cc1`, the growth is 60% with T-47D breast; 87.5% in the assay with BT-549 breast; 90.5% in the assay with MDA-MB-435 melanoma; 84.6% in the assay on SW-620 colon; 68.7% in the assay with MCF7 breast; 61.2% with HCT-116 colon. The growth in the assay with HCC-2998 colon is 32.5%; in the assay with KM12 colon, 89.5%.

For `COc1ccc(Nc2c3ccccc3nc3ccccc23)cc1`, the growth in the assay with T-47D breast was 30.6%; with BT-549 breast, 42.2%; in the assay on MDA-MB-435 melanoma, 31.3%; with SW-620 colon, 24.2%; in the assay on MCF7 breast, 11.5%; with HCT-116 colon it was 13%. Further, the growth in the assay with HCC-2998 colon was 46%; with KM12 colon it was 37.6%.

On to `CC(C)(CNC1CCCCC1)OC(=O)c1ccccc1`, for which the growth was 104% in the assay on T-47D breast; 99.7% in the assay with BT-549 breast; 107% in the assay with MDA-MB-435 melanoma; 110% in the assay with SW-620 colon; 107% in the assay with MCF7 breast; 103% in the assay with HCT-116 colon. In addition, the growth with HCC-2998 colon was 111%; in the assay on KM12 colon it was 102%.

Regarding `CCOC(=O)c1csc(-c2ccc(COC(=O)c3ccccc3)o2)n1`, the growth in the assay on T-47D breast was 102%; with BT-549 breast it was 116%; in the assay with MDA-MB-435 melanoma, 101%; in the assay with SW-620 colon, 112%; in the assay with MCF7 breast, 92.9%; in the assay with HCT-116 colon, 99.8%. The growth in the assay on HCC-2998 colon was 105%; in the assay on KM12 colon, 112%.

On to `Cc1ccc(NC(=O)CCl)cc1Cl`, for which the growth was 90.2% in the assay with T-47D breast; 76.7% with BT-549 breast; 90.9% in the assay with MDA-MB-435 melanoma; 95.5% in the assay on SW-620 colon; 87.5% in the assay on MCF7 breast; 106% in the assay on HCT-116 colon. In addition, the values for the growth in the assay on HCC-2998 colon and in the assay with KM12 colon were 115% and 111%, respectively.

With `CCC(C)(CC)c1ccc(O)c(C)c1`, the growth was 101% in the assay on T-47D breast; 98.9% in the assay with BT-549 breast; 109% in the assay with MDA-MB-435 melanoma; 107% in the assay with SW-620 colon; 99% in the assay with MCF7 breast; 96.6% in the assay on HCT-116 colon. In addition, the growth in the assay on HCC-2998 colon was 116%; in the assay with KM12 colon, 107%.

With `COc1ccc(-c2cc(C#N)c(NNC(C)=O)[nH]2)cc1`, the growth in the assay on T-47D breast was 165%; with BT-549 breast, 119%; with MDA-MB-435 melanoma it was 107%; in the assay with SW-620 colon it was 115%; in the assay on MCF7 breast, 110%; with HCT-116 colon, 92%. Further, the results for the growth with HCC-2998 colon and in the assay on KM12 colon were 105% and 107%, respectively.

For the compound `O=C(/C=C\c1ccc(NCc2ccc(C(=O)O)cc2)cc1)CCl`, the growth with T-47D breast is -22.8% (active); with BT-549 breast, 64.3%; in the assay on MDA-MB-435 melanoma, 89.5%; in the assay with SW-620 colon, 3.72% (active); in the assay with MCF7 breast, 24%; in the assay with HCT-116 colon, -15.3% (active). For the same compound, the growth in the assay on HCC-2998 colon is 97.5%; in the assay with KM12 colon, 98.2%.

Turning to `O=C1C(Cl)=C(Nc2ccc(Nc3ccccc3)c(NC3=C(Cl)C(=O)c4ccccc4C3=O)c2)C(=O)c2ccccc21`, the growth in the assay on T-47D breast is 14.9%; with BT-549 breast, 53.3%; in the assay with MDA-MB-435 melanoma, 113%; in the assay on SW-620 colon, 33.8%; in the assay with MCF7 breast, 73.7%; in the assay on HCT-116 colon, 51.2%. Further, the growth in the assay on HCC-2998 colon was 55.1%; in the assay with KM12 colon, 31.6%.

With `CCN(CCO)CCNc1ccc(C)c2sc3cc(OC)ccc3c(=O)c12`, the growth was 90.1% in the assay on T-47D breast; 88.7% in the assay with BT-549 breast; 86.2% with MDA-MB-435 melanoma; 38.4% with SW-620 colon; 52.6% with MCF7 breast; 20.5% with HCT-116 colon. The figures for the growth with HCC-2998 colon and in the assay with KM12 colon were 64.5% and 69.2%, respectively.

Consider `COc1ccc2c(c1)/C(=C1/S/C(=N/c3nnc(C)s3)NC1=O)C(=O)N2Cc1ccc(Br)cc1`, for which the growth in the assay on T-47D breast was 22%; with BT-549 breast, 42.9%; in the assay with MDA-MB-435 melanoma it was 39.3%; in the assay with SW-620 colon it was 44.5%; with MCF7 breast it was 35.1%; in the assay on HCT-116 colon, 19.7%. The growth with HCC-2998 colon was 46.1%; with KM12 colon, 27.7%.

As for `CCOC(=O)c1c(C)oc2ncnc(Nc3ccc(C(=O)NCCc4ccccc4)cc3)c12`, the growth was 65.1% with T-47D breast; 67.3% in the assay on BT-549 breast; 87.5% in the assay on MDA-MB-435 melanoma; 105% in the assay with SW-620 colon; 78.6% with MCF7 breast; 64.8% with HCT-116 colon. For the same compound, the growth was 91.5% in the assay on HCC-2998 colon and 89% with KM12 colon.

For `N#Cc1ccc(OCc2nc(N)nc(N)c2-c2ccc(Cl)c(Cl)c2)cc1`, the growth is 82.2% with T-47D breast; 34.2% in the assay with BT-549 breast; 15.9% in the assay with MDA-MB-435 melanoma; 21.8% in the assay on SW-620 colon; 15.2% in the assay on MCF7 breast; 11.9% in the assay with HCT-116 colon. For the same compound, the growth is 40.4% in the assay on HCC-2998 colon and 43.2% in the assay with KM12 colon.

As for `N=C(N)c1ccc(-c2ccc(-c3ccc(F)cc3)s2)cc1`, the growth in the assay with T-47D breast is -57.5% (active); with BT-549 breast, -19.9% (active); in the assay with MDA-MB-435 melanoma it was -99.2% (active); in the assay with SW-620 colon, -87.9% (active); in the assay with MCF7 breast, -83.5% (active); in the assay on HCT-116 colon it was -83.3% (active). For the same compound, the growth is -77.5% (active) with HCC-2998 colon and -87.3% (active) with KM12 colon.

In the case of `COC(=O)[C@H](Cc1cn(C)cn1)NC(=O)[C@H](Cc1c[nH]c2ccccc12)NC(=O)Nc1cc(C(F)(F)F)cc(C(F)(F)F)c1`, the growth in the assay on T-47D breast is -72.2% [100 µM] (active); with BT-549 breast, -88.6% [100 µM] (active); with MDA-MB-435 melanoma, -88.5% [100 µM] (active); with SW-620 colon, -38.1% [100 µM] (active); with MCF7 breast it was -58.6% [100 µM] (active); in the assay with HCT-116 colon, -89.1% [100 µM] (active). For the same compound, the growth in the assay on HCC-2998 colon is -96.8% [100 µM] (active); with KM12 colon, -86.6% [100 µM] (active).
